The text below walks through data of PubChem BioAssay AID651946 (Broad Institute, 2012).

Results with a measured potency or affinity are listed apart. Values without a mark were called inactive.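 Rule for the calls: active = toxic compound whose fitted half-effect dose of signal loss is at most twice its top tested dose; inconclusive = flat fit losing 30 to 70% signal, or poor fit; inactive = the rest.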

The nature of this assay: HeLa cell viability loss – plate reader, dry powder, cytotoxicity control, dose response (AID 651946). Particulars: ATP luminescence (CellTiter-Glo), 48 h; series mostly up to 26 µM; activity change, negative = cytotoxicity: at the top concentration.
As to `Clc1ccc(-c2nnc(SCc3ccccc3)o2)cc1`, the “activity change, negative = cytotoxicity” value is 9.97%.
For `c1ccc(CSc2nnc(-c3ccccc3)o2)cc1`, the “activity change, negative = cytotoxicity” value was -8.64%.
With `COc1ccc(CSc2nnc(-c3ccccc3)o2)cc1` the figure was -12.5%.
